PAX8 inh HTS: inhibitors of PAX8-driven TPO luciferase reporter, primary screen, RMG-I cells, single concentration | SteadyGlo, 24 h | AID 652154, 2013 | 360,000 compounds, 1.2% hits | inhibition, % at 12.6 µM;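 active means mean replicate inhibition at least 60% with every replicate also reaching 60%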;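 further: luciferase light reporting Pax8 driven TPO promoter activity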
TWEAK Fn14 block: inhibitors of TWEAK-Fn14 signaling, primary screen, luciferase reporter cells, uHTS; TWEAK-stimulated Fn14 reporter cells, luciferase luminescence, 8 h; inhibition, % at 10 µM; 360,000 compounds, 2% hits; AID 1159606, 2016; in the data active means inhibition above about 50%
EBV LMP1 NFkB: EBV LMP1-driven NF-kappaB luciferase reporter inhibitors, primary screen, cell-based, luminescence, single point; LMP1-induced NF-kappaB luciferase reporter cells; inhibition, % at 12.5 µM; 350,000 compounds, 0.69% hits; AID 504558, 2011; in the data active means inhibition above about 41%
LGR2 inh: inhibitors of bursicon-induced LGR2 CRE-luciferase signal, primary screen, cell-based, HEK293, CRE-luciferase reporter, bursicon stimulation; inhibition, % at 9.99 µM; 380,000 compounds, 0.35% hits; Drosophila bursicon receptor LGR2 (rickets); AID 720647, 2013; bursicon-stimulated, 4 h;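 active means drop in luminescence signal, shown as inhibition above about 50% in the replicate tests, limit read from the data, passing the limit was not always enough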;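 further: agonist challenge used bursicon conditioned medium at about half maximal strength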
TROY signal inh: inhibitors of TROY-driven NF-kB signaling, primary screen, Q293 LMP1-TROYcd cells, NF-kB luciferase, uHTS | Q293 LMP1-TROYcd NF-kB luciferase reporter, 4 h | inhibition, % at 10 µM | 360,000 compounds, 0.98% hits | AID 1347056, 2019;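 active means compounds whose plate-normalised and pattern-corrected inhibition of the luciferase reporter signal at the single screening dose is 50% or more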
EWS-Fli inh: EWS/Fli-driven NR0B1 reporter inhibitors, primary screen, A673 cells, NR0B1 luciferase, luminescence, MLPCN library; 350,000 compounds, 0.67% hits; viability-normalised; inhibition, % at 12.6 µM; AID 651661, 2012;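 active means mean inhibition of at least 50% after viability correction, with every replicate also passing that limit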;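 further: firefly luciferase signal divided by Alamar Blue viability fluorescence both relative to DMSO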
Hits are given with their value. Only some compounds are listed: those with a hit (about 3.1% of all), similar ones and a draw of the others.

For COc1cc(C(=O)N/N=C/c2sccc2C)cc(OC)c1OC the results were PAX8 inh HTS 81, TWEAK Fn14 block inactive, EBV LMP1 NFkB inactive, LGR2 inh inactive, TROY signal inh inactive and EWS-Fli inh 55.
Screening COc1cc(OC)c(/C=C2\C(=O)Nc3ccccc32)c(OC)c1 returned PAX8 inh HTS inactive, LGR2 inh inactive and EWS-Fli inh 56.
Screening O=C(Nc1nc(-c2ccc(S(=O)(=O)N3CCCCCC3)cc2)cs1)c1cccs1 returned PAX8 inh HTS inactive, TWEAK Fn14 block inactive, EBV LMP1 NFkB inactive and TROY signal inh inactive.
`Cc1ccc(C)c(NS(=O)(=O)c2ccc(NC(=O)CSc3ccc(Cl)cc3)cc2)c1` gave PAX8 inh HTS inactive, TWEAK Fn14 block inactive, EBV LMP1 NFkB inactive, LGR2 inh inactive, TROY signal inh inactive and EWS-Fli inh inactive.
For O=C1C=CC2(C=C1)O[C@H](Cc1ccccc1)[C@@H](Cc1ccccc1)O2 the results were PAX8 inh HTS 121, TWEAK Fn14 block 107, EBV LMP1 NFkB 87, LGR2 inh 98, TROY signal inh 87 and EWS-Fli inh inactive.
Nc1nnc(SCC(=O)Nc2cccc(S(=O)(=O)N3CCCCC3)c2)s1 was read as PAX8 inh HTS inactive, TWEAK Fn14 block inactive, EBV LMP1 NFkB inactive, LGR2 inh inactive, TROY signal inh inactive and EWS-Fli inh inactive.
N#Cc1c(NC(=O)c2ccccc2Cl)n(Cc2ccccc2)c2nc3ccccc3nc12 was read as PAX8 inh HTS inactive, TWEAK Fn14 block 86, EBV LMP1 NFkB inactive, LGR2 inh inactive, TROY signal inh 65 and EWS-Fli inh inactive.
`C[C@H](CO)N1C[C@H](C)[C@H](CN(C)S(=O)(=O)c2cccs2)Oc2ccc(NC(=O)Cc3ccccc3)cc2C1=O` gave LGR2 inh inactive and EWS-Fli inh inactive.
Screening CC(C)NC(=O)C1CCN(C(=O)N(C)C)CC1 returned TWEAK Fn14 block 51, EBV LMP1 NFkB inactive and TROY signal inh inactive.
For Cc1ccc(NN2C(=O)C=C(c3ccccc3)C2=O)cc1 the results were PAX8 inh HTS inactive, TWEAK Fn14 block inactive, LGR2 inh inactive, TROY signal inh inactive and EWS-Fli inh 63.
Screening COc1ccc2c3c(n(C)c2c1)[C@H](CO)N(C(=O)C1CCOCC1)CC31CN(C(=O)C2CC2)C1 returned PAX8 inh HTS inactive, LGR2 inh inactive and EWS-Fli inh inactive.
For C[C@H]1CCCCO[C@@H](CN(C)Cc2ccc(C(F)(F)F)cc2)[C@@H](C)CN([C@@H](C)CO)C(=O)c2cc(NC(=O)Nc3ccc4c(c3)OCO4)ccc2O1 the results were PAX8 inh HTS 80, LGR2 inh inactive and EWS-Fli inh inactive.
`CN(C)c1ccc(N=C/C=C2/N(C)c3ccccc3C2(C)C)cc1` gave PAX8 inh HTS inactive, TWEAK Fn14 block 60.7, EBV LMP1 NFkB inactive, LGR2 inh inactive, TROY signal inh inactive and EWS-Fli inh inactive.
`COc1cccc(/C=C/C(=O)N2CCN(S(=O)(=O)c3ccccc3)CC2)c1OC` gave PAX8 inh HTS inactive, TWEAK Fn14 block 73, EBV LMP1 NFkB inactive, LGR2 inh inactive, TROY signal inh inactive and EWS-Fli inh inactive.
Cc1noc(C)c1S(=O)(=O)Nc1ccc2c(c1)C(=O)N([C@@H](C)CO)C[C@H](C)[C@H](CN(C)C(=O)Nc1ccc(F)cc1)OCCCC[C@H](C)O2 was read as PAX8 inh HTS inactive, LGR2 inh inactive and EWS-Fli inh inactive.
C#CCN(C[C@@H]1[C@@H](OC(=O)NCc2ccco2)[C@@H](OC(=O)NCc2ccco2)Cn2c(=O)n(CCCCCC)c(=O)n21)S(=O)(=O)c1ccc(C)cc1 was read as PAX8 inh HTS inactive, TWEAK Fn14 block inactive, EBV LMP1 NFkB inactive, LGR2 inh inactive, TROY signal inh inactive and EWS-Fli inh inactive.
For COc1ccc(NC(=O)Nc2ccc3c(c2)C(=O)N([C@@H](C)CO)C[C@@H](C)[C@@H](CN(C)C(=O)Nc2ccc(C(F)(F)F)cc2)OCCCC[C@@H](C)O3)cc1 the results were PAX8 inh HTS inactive, LGR2 inh inactive and EWS-Fli inh inactive.
COc1ccc(NC(=O)N(C)C[C@@H]2OCCCC[C@H](C)Oc3ccc(NC(=O)CCC(F)(F)F)cc3C(=O)N([C@@H](C)CO)C[C@@H]2C)cc1 was read as PAX8 inh HTS inactive, LGR2 inh inactive and EWS-Fli inh inactive.
COCCCNc1cc(C)nc2ccccc12 was read as TWEAK Fn14 block inactive, EBV LMP1 NFkB inactive, LGR2 inh inactive and TROY signal inh inactive.

Screening data: PubChem BioAssay, several laboratories
